This is an account of results in ChEMBL document CHEMBL4513149, “CO-ADD screening of MMV (CH) - MMV compounds” (2021).

Each structure is given as a SMILES string. Potency and affinity values are given separately.

This assay deals with Candida albicans. The conditions noted are these: 20 µM.
What is called Inhibition is the percentage by which the read-out fell short of the control. In turn, `NS(=O)(=O)c1cccc(-c2ccc3ncc(N4CCOCC4)nc3c2)c1` gave an Inhibition of 4.12%.

Compound `Nc1ccc(C(=O)Nc2ccc(-c3nc4ccccc4o3)cc2)cc1` displayed an Inhibition of 15.1%.

With `O=C(C1CCCCC1)N1CC(=O)N2CCc3ccccc3C2C1` (stereo unspecified) [PRAZIQUANTEL], the Inhibition turned out to be 4.53%.

As for `c1ccc(Oc2ccc(-c3cc(C4CCOCC4)[nH]n3)cc2)cc1`, the Inhibition came out at 7.75%.

The compound `c1ccc(Oc2ccc(-c3cc(CN4CCOCC4)[nH]n3)cc2)cc1` gave an Inhibition of 4.1%.

Regarding `c1ccc(Oc2ccc(-c3cncc(-c4ccc5[nH]ccc5c4)n3)cc2)cc1`, the Inhibition came to 4.38%.

In turn, `CCOC(=O)c1c(NC(=O)c2c(F)c(F)c(F)c(F)c2F)sc(C(N)=O)c1C` had an Inhibition of 5.2%.

Compound `O=C(Nc1cccc(Cl)c1)c1cnc(N2CCN(c3ccncc3)CC2)c(Cl)c1` yielded an Inhibition of 2.09%.

The compound `CC(C)(C)n1nc(-c2ccccc2)c2c(N)ncnc21` had an Inhibition of 1.46%.

Regarding `CNc1nnc(Sc2cnn(-c3ccccc3)c(=O)c2Cl)s1`, the Inhibition is 4.99%.

With `COc1cc(C(F)(F)F)nc2ccc(C)c(N)c12`, the Inhibition worked out at 6.41%.

`CN1CCN(S(=O)(=O)c2ccc(-c3ccc4c(Nc5ccc6nn[nH]c6c5)ccnc4c3)cc2)CC1`: the Inhibition was 4.6%.

The compound `O=C(NCc1nnc2n1CCCCC2)c1ccc(-c2ccc(F)cc2)o1` displayed an Inhibition of 3.81%.

`Cc1cc(C)cc(COc2ccc3c(C)c(CCC(=O)O)c(=O)oc3c2C)c1` registered an Inhibition of 6.48%.

In the case of `COc1cc(-c2cc(-c3ccc(S(C)(=O)=O)cc3)cnc2N)ccc1O`, the Inhibition was 3.91%.

`CC(C)(C(=O)Nc1ccc(F)cc1)n1cc(-c2ccccc2F)cn1` returned an Inhibition of 7.41%.

`COC(=O)C1=C(C)NC(C)=C(C(=O)OC(C)C)C1c1cccc2nonc12` (stereo unspecified) [ISRADIPINE] showed an Inhibition of 4.19%.

As to `Cc1cc(OCC(=O)NCc2ccccc2)c2cc(Br)ccc2n1`, the Inhibition worked out at 0.18%.

Consider `COc1cccc(CC(=O)N2CCC(n3c(C)nc4ccc(F)cc43)CC2)c1`, for which the Inhibition was found to be 3.01%.

On to `CC(Oc1cccc(Cl)c1)C(=O)Nc1ccc2oc(-c3ccncc3)nc2c1` (stereo unspecified), for which the Inhibition came to 6.74%.

In turn, `O=[N+]([O-])c1cn2c(n1)OC[C@@H](OCc1ccc(OC(F)(F)F)cc1)C2` [PRETOMANID] yielded an Inhibition of 4.06%.

With `COc1nc2ccc(Br)cc2cc1[C@@H](c1ccccc1)[C@@](O)(CCN(C)C)c1cccc2ccccc12.O=C(O)C(F)(F)F`, the Inhibition was 4.38%.

For `Cc1cc2nc(NC(=O)C(C)(C)C)nc(Cl)c2n1Cc1ccc(Cl)cc1`, the Inhibition came out at 3.57%.

In turn, `O=C(C1CCN(c2nnc(-n3cccc3)s2)CC1)N1CCC(Cc2ccccc2)CC1` came in with an Inhibition of 4.63%.

In turn, `Cc1cc(Nc2ccncc2)n2nc(C)c(-c3ccccc3Cl)c2n1` came in with an Inhibition of 1.91%.

With `Cl.O[C@@H](c1cc(C(F)(F)F)nc2c(C(F)(F)F)cccc12)[C@H]1CCCCN1`, the Inhibition was found to be 6.48%.

In the case of `COc1ccc(-c2cnc3cnc(-c4cccc(OC(C)C)c4)cn23)cc1`, the Inhibition amounted to 11.6%.

In the case of `COc1ccc2nc(C)cc(OCC(=O)NCc3ccccc3)c2c1`, the Inhibition was 2.81%.

As for `Cc1ccc2nc(C)c(-c3ccn(Cc4ccccc4)n3)n2c1`, the Inhibition was 3.75%.

For the compound `Nc1cccnc1Nc1ccc(Cl)cc1`, the Inhibition is 1.73%.

Take `Nc1ncc(-c2ccc(C(F)(F)F)nc2)cc1-c1ccc(C(F)(F)F)nc1`: the Inhibition is 5.26%.

On to `Clc1ccc(CN2CCN(C3=NCCN3)CC2)cc1Cl`, for which the Inhibition was 2.1%.

On to `Cc1cc(NC(=O)c2ccc(S(=O)(=O)N(Cc3ccccc3)C(C)C)cc2)no1`, for which the Inhibition was determined as 1.89%.

`Cc1cnc(N2CCN[C@@H](Cc3ccccc3)C2)nc1Oc1ccc(-n2ccnc2)cc1.Cl` came in with an Inhibition of 2.69%.

In turn, `O=C(Nc1nc(-c2ccccn2)cs1)C1CC1c1ccccc1F` (stereo unspecified) had an Inhibition of 5.33%.

With `O=C(CN1CCOCC1)Nc1ccc2ncnc(Nc3ccc(OCc4cccc(F)c4)c(Cl)c3)c2c1`, the Inhibition is 5.94%.
